High-throughput results as filed in PubChem.
Sampled rows, rich in hits. Any-hit rate of the full collection: about 11%.
HttQ103 aggreg = mutant huntingtin aggregation inhibition; Potency, µM (doses to about 46.1 µM), for inactives: top-dose activity change, negative = inhibition, hits mostly inhibitors; PC12 HttQ103-GFP aggregates, Acumen cytometry, 40 h; actives 1.1% (n = 220,000); AID 1688; further: potency means the concentration at half of the fitted maximal effect; on the % scale 0 is the no-effect control and ±100 the full control effect; nearly all actives have a fitted effect of over 60% in size
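Quantitative HTS on tebufenozide-induced (100 nM) PC12 cells stably expressing polyQ103 Huntingtin exon 1–GFP. Reduction of bright GFP aggregates, detected by laser scanning cytometry after lysis, identified actives across the titration.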
CBFb-RUNX1 inh = CBF-beta/RUNX1 interaction disruption; Q01196+Q13951; AlphaScreen CBFb-His/RUNX1-biotin binding, biochemical; Potency, µM (doses to about 59.8 µM), without a hit: top-dose activity, negative = inhibition, actives largely listed as inhibitors; 230,000 tested, under 10 active; AID 1477; further: % of control where 0% means no effect
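Proteins preincubated together for 20 min at RT before compound addition; 15 min later, nickel and streptavidin beads were added and left 90 min prior to AlphaScreen measurement.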
HTT ATP protect = cytoprotection in Huntington HTT-Q103 PC12 cell model; PC12 HTT-Q103 induced, cytoprotection, ATP luminescence, 40 h; Potency, µM (top dose mostly 56.4 µM), inactives show cytoprotection (ATP increase), usual class: activators; actives 0.14% (n = 230,000); AID 1471; further: potency means the concentration at half of the fitted maximal effect; % of control where 0% means no effect; nearly all actives have a fitted effect of over 45% in size
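Readout: ATPlite luminescence (ATP level). Model: stable PC12, inducible Htt exon1 Q103-GFP. Inducer: tebufenozide, 100 nM final. Compounds: dose series. No G418 in medium.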
PNC assembly inh = perinucleolar compartment assembly inhibition; activity change (PNC), negative = inhibition, % at 10 µM; actives 3.1% (n = 140,000); PC3M PTB-GFP, PNC prevalence imaging, 16 h; stronger effect = lower value;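 active means readout at or below -70, meaning at least 70% loss of cells showing the perinucleolar compartment, a nuclear body marking cancer cells; inconclusive means readout between -30 and a set limit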;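 further: plate controls were DMSO wells for no effect and camptothecin positive control wells for full effect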
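PC3M cells stably expressing PTB-GFP, 750–1000 cells/well, treated 16 h at 37 °C with compound (23 nl of library stock), in duplicate. After paraformaldehyde fixation and Hoechst stain, imaged at 20x; PNC prevalence scored by image analysis.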
HPGD block = blocks human HPGD enzyme activity; Potency, µM, without a hit: top-dose activity change, negative = inhibition, hits mostly inhibitors; AID 894; actives 4.3% (n = 150,000); P15428; purified HPGD, NADH fluorescence kinetic, PGE2 substrate; active means well fitted inhibition curve with a large enough effect, not every such curve was filed as active; inconclusive means small, poorly fitted or top-dose-only effect, or another doubt; inactive means no such curve, though single readings can be large or run the other way; further: potency means the concentration at half of the fitted maximal effect; on the % scale 0 is the no-effect control and ±100 the full control effect
Target sequence (P15428 whole entry, looked up): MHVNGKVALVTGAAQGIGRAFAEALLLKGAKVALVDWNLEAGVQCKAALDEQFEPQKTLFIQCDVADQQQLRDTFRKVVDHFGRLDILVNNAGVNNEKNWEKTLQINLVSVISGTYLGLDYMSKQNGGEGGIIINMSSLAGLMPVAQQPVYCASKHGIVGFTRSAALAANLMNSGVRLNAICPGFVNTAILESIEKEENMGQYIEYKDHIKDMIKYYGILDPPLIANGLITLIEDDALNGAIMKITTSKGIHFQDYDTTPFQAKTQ
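20 nM HPGD preincubated 15 min at room temperature with compound in 50 mM Tris-HCl pH 8, 0.01% Tween 20. Started with 1 mM NAD+ and 30 uM prostaglandin E2; NADH fluorescence (360/450 nm) read 5 times over 30-s intervals, last minus first.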
ALDH1A1 block = ALDH1A1 (human) enzyme inhibition. P00352. Purified ALDH1A1, NADH fluorescence, propionaldehyde substrate. actives 7.3% (n = 220,000). Potency, µM (highest dose often 75.3 µM), for inactives: at the highest dose activity, negative = inhibition, most hits filed as inhibitors; active means well fitted inhibition curve with a large enough effect, not every such curve was filed as active; inconclusive means small, poorly fitted or top-dose-only effect, or another doubt; inactive means no such curve, though single readings can be large or run the other way;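 further: potency means the concentration at half of the fitted maximal effect; plate controls were no enzyme wells and a reference inhibitor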
Target sequence (P00352 whole entry, looked up): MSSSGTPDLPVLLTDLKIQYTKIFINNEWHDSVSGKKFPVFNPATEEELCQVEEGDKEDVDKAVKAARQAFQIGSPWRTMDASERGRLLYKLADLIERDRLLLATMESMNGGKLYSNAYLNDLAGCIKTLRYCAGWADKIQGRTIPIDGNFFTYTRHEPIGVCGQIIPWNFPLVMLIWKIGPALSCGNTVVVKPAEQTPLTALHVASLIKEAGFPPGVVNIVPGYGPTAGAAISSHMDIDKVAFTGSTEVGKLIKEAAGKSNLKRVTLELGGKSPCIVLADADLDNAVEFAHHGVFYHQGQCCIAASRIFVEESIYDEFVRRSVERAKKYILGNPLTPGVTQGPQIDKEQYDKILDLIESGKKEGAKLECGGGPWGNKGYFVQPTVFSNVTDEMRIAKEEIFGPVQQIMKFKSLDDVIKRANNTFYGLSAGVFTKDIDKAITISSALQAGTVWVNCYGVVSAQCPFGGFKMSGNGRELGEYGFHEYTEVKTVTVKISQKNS
An asterisk follows results filed as active; [ ] = remark or other dose. Unless noted, the call rests on the fitted dose curve; in most records, active means well fitted curve in the direction sought with a large enough effect; inconclusive means small, poorly fitted or top-dose-only effect, or another doubt; inactive means no such curve, though single readings can be large; an effect the other way counts as inactive or inconclusive.

What do the screens show for `Cc1ccc(CCNC(=O)C2CCN(C(=O)c3sccc3-n3cccc3)CC2)cc1`?
HttQ103 aggreg: 10%; CBFb-RUNX1 inh: -7%; HTT ATP protect: -13%[10 µM]; PNC assembly inh: 16; HPGD block: -3%; ALDH1A1 block: 1µM*

What do the screens show for `COc1ccc(C(C)=O)cc1CSc1nncn1C`?
HttQ103 aggreg: 5%; CBFb-RUNX1 inh: 0%; HTT ATP protect: -4%; ALDH1A1 block: -4%

What do the screens show for `COC(=O)CC1Oc2cc3oc4c5ccccc5oc(=O)c4c3cc2O1` (centres undefined)?
CBFb-RUNX1 inh: 11%; HTT ATP protect: 11%; HPGD block: -18%; ALDH1A1 block: inconclusive

What do the screens show for `COc1ccc(-c2nc(=S)[nH][nH]2)cc1`?
HttQ103 aggreg: 7%[9.22 µM]; CBFb-RUNX1 inh: 1%; HTT ATP protect: -23%; PNC assembly inh: 8; HPGD block: 13µM*; ALDH1A1 block: 13µM*

Results for COc1ccc(CN(C(=O)Cc2c[nH]c3ccccc23)C(C(=O)NC2CCCCC2)c2ccc(C)o2)cc1 (centres undefined) ?
HttQ103 aggreg: inconclusive; CBFb-RUNX1 inh: 3%; HTT ATP protect: -3%[10 µM]; PNC assembly inh: inconclusive; HPGD block: -18%; ALDH1A1 block: 6.3µM*

What do the screens show for `CCCCCCn1cnc2c(oc3nc4c(cc32)CCCC4)c1=O`?
HttQ103 aggreg: 6%; CBFb-RUNX1 inh: 9%; HTT ATP protect: 19%[10 µM]; PNC assembly inh: -5; HPGD block: -18%; ALDH1A1 block: 3.5µM*

Results for O=C(Nc1ccc(Cl)cc1)Nc1nnc(CSCc2ccccc2Cl)s1 ?
HttQ103 aggreg: inconclusive; CBFb-RUNX1 inh: 2%; HTT ATP protect: 18%[10 µM]; PNC assembly inh: -19; HPGD block: -8%; ALDH1A1 block: 7%

What do the screens show for `CCCCCCCCCCCCCCC[C@@H](O)[C@H](CO)NC(C)=O`?
CBFb-RUNX1 inh: 14%; HTT ATP protect: -10%; HPGD block: -11%; ALDH1A1 block: 1%

What do the screens show for `O=c1[nH]c2cc3c(cc2cc1CN(CCCO)Cc1nnnn1Cc1ccc(F)cc1)OCO3`?
HttQ103 aggreg: 13%; CBFb-RUNX1 inh: 1%; HTT ATP protect: -21%; PNC assembly inh: 23; HPGD block: inconclusive; ALDH1A1 block: inconclusive

How did Nc1ccc(C(=O)c2ccccc2C(=O)O)cc1Cl do in these assays?
HttQ103 aggreg: -1%; CBFb-RUNX1 inh: 1%; HTT ATP protect: 10%[0.074 µM]; PNC assembly inh: -107*; HPGD block: -3%; ALDH1A1 block: 17%

Results for CC1CC(C)CN(C(=O)c2ccc3c(=O)n(Cc4ccc5c(c4)OCO5)c(=S)[nH]c3c2)C1 (centres undefined) ?
HttQ103 aggreg: -18%; CBFb-RUNX1 inh: -1%; HTT ATP protect: -1%; PNC assembly inh: inconclusive; HPGD block: 16µM*; ALDH1A1 block: 1.4µM*

How did O=C(Cn1cnc2cc([N+](=O)[O-])ccc2c1=O)NCCc1ccc(F)cc1 do in these assays?
HttQ103 aggreg: -25%; CBFb-RUNX1 inh: 7%; HTT ATP protect: -10%; ALDH1A1 block: 32µM*

How did Nn1c(C2COc3ccccc3O2)n[nH]c1=S (centres undefined) do in these assays?
HttQ103 aggreg: -20%[9.22 µM]; CBFb-RUNX1 inh: -6%; HTT ATP protect: 7%[10 µM]; ALDH1A1 block: 4.5µM*

How did O=C(NCc1ccco1)c1cccc2ccccc12 do in these assays?
HttQ103 aggreg: -15%; CBFb-RUNX1 inh: 0%; HTT ATP protect: -1%; PNC assembly inh: -19; HPGD block: 14µM*; ALDH1A1 block: -7%

How did CC(=O)Nc1cccc(C)c1 do in these assays?
CBFb-RUNX1 inh: 3%[21.7 µM]; HTT ATP protect: -73%; HPGD block: -9%; ALDH1A1 block: -5%

How did COc1ccc(NC2=NCC(=O)N2c2ccccc2F)c(OC)c1 do in these assays?
HttQ103 aggreg: -3%; CBFb-RUNX1 inh: 0%; HTT ATP protect: -4%; PNC assembly inh: -28; HPGD block: -4%; ALDH1A1 block: 8%

What do the screens show for `Fc1cccc(F)c1-n1c(CN2CCCC2)csc1=S`?
HttQ103 aggreg: 5%; CBFb-RUNX1 inh: 1%; HTT ATP protect: -25%; ALDH1A1 block: 22µM*

What do the screens show for `C=CCn1c(O)c(N=NC(=S)Nc2ccc(OC)c(Cl)c2)c2ccccc21`?
HttQ103 aggreg: inconclusive; CBFb-RUNX1 inh: inconclusive; PNC assembly inh: -18; HPGD block: -19%; ALDH1A1 block: 22µM*

Results for O=c1nc2n(c3ccc([N+](=O)[O-])cc13)CCCCC2 ?
HttQ103 aggreg: 4%; CBFb-RUNX1 inh: 5%; HTT ATP protect: -25%; ALDH1A1 block: 1%

What do the screens show for `O=c1cnc2cncnc2n1Cc1ccc(F)cc1`?
HTT ATP protect: -87%; ALDH1A1 block: 10µM*

How did Cn1c(=O)oc2cc(S(=O)(=O)N3CCCC3)ccc21 do in these assays?
HttQ103 aggreg: 5%; CBFb-RUNX1 inh: 7%; HTT ATP protect: -1%; PNC assembly inh: 7; HPGD block: -11%; ALDH1A1 block: -6%

How did CCN(CCCNC(=O)C1CCC(=O)N1Cc1ccc(F)cc1)c1cccc(C)c1 (centres undefined) do in these assays?
HttQ103 aggreg: 0%; CBFb-RUNX1 inh: -4%; HTT ATP protect: -13%; PNC assembly inh: 43; HPGD block: -4%; ALDH1A1 block: 1%

How did CC(/C=N/n1c(-c2ccco2)n[nH]c1=S)=C\c1ccco1 do in these assays?
HttQ103 aggreg: -1%; CBFb-RUNX1 inh: -3%; HTT ATP protect: -5%[10 µM]; PNC assembly inh: 62; HPGD block: 14µM*; ALDH1A1 block: 32µM*

What do the screens show for `O=C(c1ccco1)N1CCC2(CC1)CCN(C(c1ccccc1)c1ccccc1)CC2`?
HTT ATP protect: 8%; HPGD block: -2%; ALDH1A1 block: 1%

How did CCN(CC)c1ccc(/C=C(\C#N)C(N)=S)cc1 do in these assays?
HttQ103 aggreg: 16%[9.22 µM]; CBFb-RUNX1 inh: inconclusive; HTT ATP protect: 1%[10 µM]

Results for CCN=C1S/C(=C\c2cc(OCC)c(O)cc2Br)C(=O)N1CC ?
HttQ103 aggreg: -19%; CBFb-RUNX1 inh: 20%; PNC assembly inh: inconclusive; HPGD block: -16%; ALDH1A1 block: 0.89µM*

Results for C=CCOc1c(Br)cc(/C=N/n2c(CC)n[nH]c2=S)cc1Br ?
HttQ103 aggreg: 3%; CBFb-RUNX1 inh: 0%; PNC assembly inh: -24; HPGD block: 3.2µM*; ALDH1A1 block: 8%
